Z-score and composite z-score data for 10 compounds are collected here from PubChem BioAssay.

Each structure is given as a SMILES string. Calls of active or inactive are those of the source. Unless noted, the rule behind the calls is not given here.

Assay [1] can be described thus: HepG2 liver cancer cell viability effects, profiling panel, resazurin fluorescence, 24 h, PK04 Diversity Set (AID 1172). Note: test concentration not given here. The following applies: higher = more signal. In general terms: The colour change of resazurin is a common sign of viable cells or microbes.
The nature of assay [2]: basal S. cerevisiae growth modulation, no modifier, primary screen, OD600, strain BY4716, 24 h, basal condition (AID 1173). The following applies: OD600, 24 h, higher = more signal, called active from +8 up or from −8 down.
Assay [3] can be described thus: MM1S myeloma cell viability, profiling panel, resazurin fluorescence, basal, 24 h, PK04 Diversity Set (AID 1174).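 Note: MM1S multiple myeloma cell line; test concentration not given here.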 Particulars: higher = more signal, called active from +8 up or from −8 down.
Assay [4] addresses Dihydroorotate dehydrogenase (quinone), mitochondrial (Plasmodium falciparum (isolate 3D7)) (UniProt Q08210). The experiment in a line: PfDHODH enzyme inhibitors, primary screen, biochemical, C-terminal His tag, absorbance 600 nm (AID 1175).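 Note: recombinant parasite enzyme with a five histidine tag at its C terminus; test concentration not given here.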 The following applies: DCIP absorbance 600 nm, higher = more signal, called active from +8 up or from −8 down.
Assay [5] can be described thus: P. aeruginosa biofilm formation inhibitors, primary screen, strain PAO1, LB-PBS medium, absorbance 600 nm (AID 1176). Note: test concentration not given here. The following applies: P. aeruginosa PAO1 growth/biofilm, A600, 12 h; higher = more signal.
Assay [6] is described as follows: S. cerevisiae RM11-1a growth modifiers, primary screen, strain RM11-1a, OD600, basal, 24 h (AID 1177).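 Note: cultures grown under basal conditions with no added stressor; test concentration not given here.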 The following applies: OD600, 24 h, higher = more signal, called active from +8 up or from −8 down.
Assay [7] can be described thus: E. coli acrAB mutant growth effects, primary screen, E. coli filamentation inducers, strain DRC39, OD650, 24 h (AID 1178).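 Note: growth measured as culture turbidity by optical density at 650 nm; test concentration not given here.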 Particulars: higher = more signal, called active from +8 up or from −8 down.
The nature of assay [8]: E. coli acrAB mutant growth effects, primary screen, E. coli filamentation inducers, strain DRC39, OD650, 48 h (AID 1179).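 Note: screen aims at cell division blockers that make cells filament.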 Particulars: E. coli DRC39 delta-acrAB growth, higher = more signal, called active from +8 up or from −8 down.
Assay [9] is described as follows: RPMI8226 myeloma cell viability, profiling panel, resazurin fluorescence, basal, 24 h, PK04 Diversity Set (AID 1180).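 Note: RPMI8826 multiple myeloma cell line at 5000 cells per well; test concentration not given here.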 The following applies: higher = more signal.
In assay [10] the target is E3 ubiquitin-protein ligase XIAP (Homo sapiens) (UniProt P98170). Kind of assay: XIAP binders, primary screen, biophysical, small-molecule microarray, fluorescence 635 nm (AID 1181).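 Note: score merges 667 nm emission and signal to noise over triplicate slides.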 The following applies: small-molecule microarray binding, higher = more signal.
E3 ubiquitin-protein ligase XIAP (Homo sapiens), sequence (P98170 whole entry, looked up): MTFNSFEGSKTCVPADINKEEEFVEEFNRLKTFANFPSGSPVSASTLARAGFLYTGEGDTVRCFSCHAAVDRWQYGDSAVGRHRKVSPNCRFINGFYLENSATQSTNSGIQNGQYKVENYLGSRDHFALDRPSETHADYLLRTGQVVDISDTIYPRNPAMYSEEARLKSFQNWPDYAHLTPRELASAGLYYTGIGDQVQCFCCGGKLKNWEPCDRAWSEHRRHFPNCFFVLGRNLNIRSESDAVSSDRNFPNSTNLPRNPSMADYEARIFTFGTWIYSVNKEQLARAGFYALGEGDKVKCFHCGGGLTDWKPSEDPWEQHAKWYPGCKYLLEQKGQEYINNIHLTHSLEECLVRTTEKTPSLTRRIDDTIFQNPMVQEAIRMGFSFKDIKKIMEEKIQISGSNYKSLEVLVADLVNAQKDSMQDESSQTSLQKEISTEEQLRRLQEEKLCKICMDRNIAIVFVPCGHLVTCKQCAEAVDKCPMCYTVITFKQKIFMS

Dihydroorotate dehydrogenase (quinone), mitochondrial (Plasmodium falciparum (isolate 3D7)), sequence (Q08210 whole entry, looked up): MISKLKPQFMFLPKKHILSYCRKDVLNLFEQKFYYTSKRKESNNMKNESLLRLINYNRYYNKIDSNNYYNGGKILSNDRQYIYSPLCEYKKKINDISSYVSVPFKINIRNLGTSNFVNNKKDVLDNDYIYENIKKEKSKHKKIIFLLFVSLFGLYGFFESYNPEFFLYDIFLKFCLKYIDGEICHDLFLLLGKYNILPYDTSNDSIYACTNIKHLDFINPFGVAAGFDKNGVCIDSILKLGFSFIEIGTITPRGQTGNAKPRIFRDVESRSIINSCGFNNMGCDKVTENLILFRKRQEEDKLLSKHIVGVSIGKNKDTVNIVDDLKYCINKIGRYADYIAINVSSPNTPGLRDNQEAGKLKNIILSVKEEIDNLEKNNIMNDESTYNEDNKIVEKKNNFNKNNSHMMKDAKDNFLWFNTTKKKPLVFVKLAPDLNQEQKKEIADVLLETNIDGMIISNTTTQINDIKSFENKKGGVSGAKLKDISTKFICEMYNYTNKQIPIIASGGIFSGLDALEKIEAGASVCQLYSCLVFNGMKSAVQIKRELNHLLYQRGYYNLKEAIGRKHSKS

Consider `Cc1ccc(S[C@]2(C(=O)NCc3ccccc3)CC(=O)N(Cc3ccccc3Cl)[C@@H]2c2ccc(CO)cc2)cc1`, for which the z-score is -1.46 in assay [1]; -0.288 (inactive) in assay [2]; 0.464 (inactive) in assay [3]; 0.338 (inactive) in assay [5]; 0.884 (inactive) in [6]; -0.545 (inactive) in [7]. Besides, the z-score in assay [8] is -0.756 (inactive); in assay [9], 0.335. Also, the values for the composite z-score in assay [4] and in [10] were 0.429 (inactive) and 0.0623, respectively.
For the compound `COc1cc2c(cc1OC)CN(C(=O)[C@@H]1[C@H]3C(=O)O[C@H](c4ccccc4)[C@H](c4ccccc4)N3[C@H](c3ccc(O)cc3)[C@@]13C(=O)Nc1ccc(C#CC4=CCCCC4)cc13)CC2`, the z-score in [1] is 0.192; in assay [2], 0.45 (inactive); in assay [3] it was 0.466 (inactive); in assay [5], 0.297 (inactive); in assay [6] it was 1.48 (inactive); in assay [7], -0.0342 (inactive). For the same compound, the figures for the z-score in [8] and in [9] were 0.675 (inactive) and 0.233, respectively. The composite z-score in assay [4] was -0.151 (inactive); in assay [10] it was -0.0108.
`[N-]=[N+]=NCc1ccccc1C[C@@]1(C(N)=O)N=C(c2ccc(OCCCO)cc2)O[C@@H]1c1ccccc1N=[N+]=[N-]`: the z-score in assay [1] was 0.304; in assay [2], -1.35 (inactive); in assay [3], -1.32 (inactive); in [5], 2.28 (inactive); in assay [6], 0.0193 (inactive); in assay [7] it was 0.207 (inactive). The z-score in assay [8] was -0.893 (inactive); in assay [9] it was -0.644. The composite z-score was 0.474 (inactive) in [4] and 0.0871 in assay [10].
As to `O=C1O[C@H](c2ccccc2)[C@H](c2ccccc2)N2[C@H]1[C@@H](C(=O)Nc1nc3ccccc3s1)[C@]1(C(=O)Nc3ccccc31)[C@H]2c1ccccc1OCCO`, the z-score in assay [1] was 0.551; in assay [2], 0.448 (inactive); in assay [3], -1.93 (inactive); in assay [5] it was 2.76 (inactive); in assay [6] it was 2.72 (inactive); in [7], -0.0179 (inactive). The z-score in assay [8] is -0.145 (inactive); in assay [9], -3.31. Moreover, the composite z-score in assay [4] was 0.386 (inactive); in [10], -0.128.
Regarding `CN1C(=O)C2C=CC(C(O)COCc3ccccc3)N(Nc3ccc([N+](=O)[O-])cc3[N+](=O)[O-])C2C1=O` (stereo not given), the z-score was -0.473 in assay [1]; -2.33 (inactive) in [2]; -0.407 (inactive) in assay [3]; 0.558 (inactive) in assay [5]; 0.288 (inactive) in [6]; -0.143 (inactive) in assay [7]. In addition, the z-score in assay [8] was -0.445 (inactive); in assay [9] it was -0.143. In addition, the values for the composite z-score in assay [4] and in assay [10] were -0.42 (inactive) and 0.12, respectively.
For the compound `CC(C)(C)OC(=O)N1[C@@H](C=C(Br)Br)COC1(C)C`, the z-score in assay [1] was 0.373; in assay [2], -4.13 (inactive); in [3], 0.0757 (inactive); in assay [5], -0.677 (inactive); in assay [6], -1.65 (inactive); in assay [7], 0.559 (inactive). Besides, the z-score was 0.6 (inactive) in assay [8] and -0.673 in assay [9]. For the same compound, the composite z-score in assay [4] was -1.74 (inactive); in [10], 0.0335.
Consider `CN(C)CCCCNC(=O)[C@H]1C[C@H]2C(=O)N[C@@H](CCCCN(C)C)C(=O)N2[C@H]1c1ccc(O)cc1`, for which the z-score was 0.828 in assay [1]; -1.95 (inactive) in [2]; 0.419 (inactive) in assay [3]; 0.655 (inactive) in assay [5]; -1.52 (inactive) in assay [6]; 1.12 (inactive) in [7]. Moreover, the z-score in assay [8] was 1.67 (inactive); in assay [9] it was 1.82. Also, the composite z-score in assay [4] is 0.245 (inactive); in assay [10] it was -0.127.
In the case of `COC(=O)[C@@]1(Cc2ccc(F)cc2)[C@@H]2C(=CC(=O)[C@H]2CC(=O)C(=O)N2CCCC2)CN1C(=O)c1ccccc1`, the z-score is -1.96 in assay [1]; 0.336 (inactive) in assay [2]; -2.67 (inactive) in [3]; 2.55 (inactive) in assay [5]; 0.381 (inactive) in assay [6]; 0.132 (inactive) in [7]. Also, the z-score in assay [8] is -0.363 (inactive); in assay [9], -5.25. The composite z-score in assay [4] is -3.95 (inactive); in [10], -0.0391.
Consider `CN(C)CCCC[C@@H]1NC(=O)[C@H]2C[C@@H](C(=O)NCCCCCCNC(=O)CS)[C@@H](c3cccc(OCCO)c3)N2C1=O`, for which the z-score is -0.27 in assay [1]; -0.587 (inactive) in assay [2]; -0.956 (inactive) in [3]; 0.463 (inactive) in assay [5]; -0.511 (inactive) in assay [6]; 0.329 (inactive) in assay [7]. Further, the z-score in assay [8] was 0.0044 (inactive); in assay [9] it was -0.713. Also, the composite z-score in assay [4] was -0.237 (inactive); in [10] it was -0.177.
On to `COc1ccc(C(O)C2C=CC3C(=O)N(C)C(=O)C3N2Nc2ccccc2)cc1` (stereo not given), for which the z-score is -1.73 in assay [1]; -3.09 (inactive) in assay [2]; -0.956 (inactive) in [3]; 1.33 (inactive) in assay [5]; -0.119 (inactive) in assay [6]; -0.386 (inactive) in assay [7]. For the same compound, the z-score in assay [8] is -0.605 (inactive); in [9] it was -1.08. Further, the composite z-score is -0.685 (inactive) in [4] and 0.032 in assay [10].
